# Active and inactive are the calls of the source. Rule for the calls: active = hit-call score of the fitted dose curve at least 0.9, where 1 is the maximum; inactive = score below 0.9.
# How the values were obtained:
# [1] = read-out: Vascular endothelial growth factor receptor 2 (Homo sapiens) (UniProt P35968); experiment: BSK_4H_VEGFRII: BioMAP Diversity Plus: 4H Assay for Vascular endothelial growth factor receptor 2 (VEGFR2) Biomarker Activity (AID 2283031); settings: primary human endothelial cells (HUVEC); actives raise or lower the signal;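 for AC50: cell-surface VEGFR2 protein level quantified by ELISA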
# How it was run: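 HUVEC (human primary), 4H system; 24 h post-dose; VEGFRII by ELISA; bidirectional curve fit vs DMSO baseline; gain or loss of signal scored.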
# [2] = read-out: Vascular cell adhesion molecule 1 (VCAM1), VCAM1 (gene 7412); experiment: BSK_4H_VCAM1: BioMAP Diversity Plus: 4H Assay for Vascular cell adhesion molecule 1 (VCAM1) Biomarker Activity (AID 2283033); settings: primary human endothelial cells (HUVEC); actives raise or lower the signal
# How it was run: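 Primary human umbilical vein endothelial cells, 4H stimulation system, treated for 24 h; cell-surface VCAM-1 quantified by ELISA. Bidirectional fitting against DMSO; cytotoxicity tracked by SRB total-protein staining in parallel cultures.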
# [3] = read-out: Monokine induced gamma interferon (MIG), CXCL9 (gene 4283); experiment: BSK_BE3C_MIG: BioMAP Diversity Plus: BE3C Assay for Monokine induced gamma interferon (MIG) Biomarker Activity (AID 2283035); settings: primary human bronchial epithelial cells; actives raise or lower the signal;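 for outcome: MIG protein measured by ELISA in BE3C cultures after 24 h of dosing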
# How it was run: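 ELISA read-out of MIG in human lung bronchial epithelial primary cultures, 24 h post-dosing. Bidirectional curve fit vs DMSO baseline.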
# [4] = read-out: Transforming growth factor beta 1 (TGFb1), TGFB1 (gene 7040); experiment: BSK_BE3C_TGFb1: BioMAP Diversity Plus: BE3C Assay for Transforming growth factor beta 1 (TGFb1) Biomarker Activity (AID 2283036); settings: primary human bronchial epithelial cells; actives raise or lower the signal
# How it was run: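 Primary human bronchial epithelial cells dosed with chemical; TGF-b1 measured by ELISA 24 h after dosing. Bidirectional curve fitting against DMSO negative control; SRB total-protein staining in parallel cultures gauged cytotoxicity.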
# [5] = read-out: Plasminogen activator inhibitor-1 (PAI1), SERPINE1 (gene 5054); experiment: BSK_BE3C_PAI1: BioMAP Diversity Plus: BE3C Assay for Plasminogen activator inhibitor-1 (PAI1) Biomarker Activity (AID 2283037); settings: primary human bronchial epithelial cells; actives raise or lower the signal
# How it was run: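 Primary human bronchial epithelial cells (BE3C system) exposed 24 h; PAI-1 quantified by ELISA. Parallel sulforhodamine B staining of total protein flags cytotoxicity. Bidirectional fit versus DMSO.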
# [6] = read-out: urokinase plasminogen activator (uPA), PLAU (gene 5328); experiment: BSK_BE3C_uPA: BioMAP Diversity Plus: BE3C Assay for urokinase plasminogen activator (uPA) Biomarker Activity (AID 2283038); settings: primary human bronchial epithelial cells; actives raise or lower the signal;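 note: uPA protein level quantified by ELISA in cell cultures; uPA read one day after compound addition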
# How it was run: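 ELISA read-out of uPA in human lung primary bronchial epithelial cultures, 24 h post-dosing. Gain or loss of signal fitted bidirectionally relative to DMSO baseline; cytotoxicity checked in parallel cultures via SRB total protein stain.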
# [7] = read-out: Urokinase-type plasminogen activator receptor (uPAR), PLAUR (gene 5329); experiment: BSK_BE3C_uPAR: BioMAP Diversity Plus: BE3C Assay for Urokinase-type plasminogen activator receptor (uPAR) Biomarker Activity (AID 2283039); settings: primary human bronchial epithelial cells; actives raise or lower the signal;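 note: uPAR protein level measured by ELISA on the cells; cells exposed to compound for one day before measurement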
# How it was run: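 Primary human bronchial epithelial cells dosed for 24 h; uPAR quantified by ELISA with bidirectional fitting against DMSO. Overt cytotoxicity assessed in parallel cultures by SRB total-protein staining (0.1% SRB, 560 nm).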
# [8] = read-out: Interleukin-6 (IL6), IL6 (gene 3569); experiment: BSK_CASM3C_IL6: BioMAP Diversity Plus: CASM3C Assay for Interleukin-6 (IL6) Biomarker Activity for (AID 2283040); settings: primary human coronary artery smooth muscle cells; actives raise or lower the signal
# [9] = read-out: Tissue plasminogen activator (tPA), PLAT (gene 5327); experiment: BSK_BE3C_tPA: BioMAP Diversity Plus: BE3C Assay for Tissue plasminogen activator (tPA) Biomarker Activity (AID 2283041); settings: primary human bronchial epithelial cells; actives raise or lower the signal;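 for outcome: tPA level quantified by ELISA one day after compound addition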
# How it was run: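 Primary human bronchial epithelial cells in the BE3C system, exposed to compound for 24 h. tPA was quantified by ELISA; DMSO served as baseline, with gain or loss of signal fitted. Cytotoxicity checked in parallel cultures by SRB total-protein staining.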
# [10] = read-out: Interleukin-8 (IL8), CXCL8 (gene 3576); experiment: BSK_CASM3C_IL8: BioMAP Diversity Plus: CASM3C Assay for Interleukin-8 (IL8) Biomarker Activity (AID 2283042); settings: primary human coronary artery smooth muscle cells; actives raise or lower the signal;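 note: IL-8 protein level quantified by ELISA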
# [11] = read-out: Human Leukocyte Antigen - DR isotype (HLADR), HLA-DRA (gene 3122); experiment: BSK_CASM3C_HLADR: BioMAP Diversity Plus: CASM3C Assay for Human Leukocyte Antigen - DR isotype (HLADR) Biomarker Activity (AID 2283043); settings: primary human coronary artery smooth muscle cells; actives raise or lower the signal;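 note: cell-surface HLA-DR protein level quantified by ELISA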
# [12] = read-out: Macrophage colony-stimulating factor (MCSF), CSF1 (gene 1435); experiment: BSK_CASM3C_MCSF: BioMAP Diversity Plus: CASM3C Assay for Macrophage colony-stimulating factor (MCSF) Biomarker Activity (AID 2283044); settings: primary human coronary artery smooth muscle cells; actives raise or lower the signal;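 note: M-CSF protein amount quantified by ELISA after 24 h exposure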
# [13] = read-out: Low-density lipoprotein receptor (LDLR), LDLR (gene 3949); experiment: BSK_CASM3C_LDLR: BioMAP Diversity Plus: CASM3C Assay for Low-density lipoprotein receptor (LDLR) Biomarker Activity (AID 2283045); settings: primary human coronary artery smooth muscle cells; actives raise or lower the signal;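 note: LDLR protein level on the cell surface quantified by ELISA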
# [14] = read-out: Monocyte Chemoattractant Protein-1 (MCP1), CCL2 (gene 6347); experiment: BSK_CASM3C_MCP1: BioMAP Diversity Plus: CASM3C Assay for Monocyte Chemoattractant Protein-1 (MCP1) Biomarker Activity (AID 2283046); settings: primary human coronary artery smooth muscle cells; actives raise or lower the signal;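 note: MCP-1 level quantified by ELISA 24 h after dosing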
# [15] = BSK_CASM3C_Proliferation: Cell Proliferation Assessment in the BioMAP Diversity Plus: CASM3C Assay (AID 2283047); settings: primary human coronary artery smooth muscle cells;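 note: sulforhodamine B total protein stain as relative cell number at 560 nm; sub-confluent cells exposed 48 h before staining; fitted both ways against DMSO so gain or loss of cell number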
# [16] = read-out: Monokine induced gamma interferon (MIG), CXCL9 (gene 4283); experiment: BSK_CASM3C_MIG: BioMAP Diversity Plus: CASM3C Assay for Monokine induced gamma interferon (MIG) Biomarker Activity (AID 2283048); settings: primary human coronary artery smooth muscle cells; actives raise or lower the signal;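 note: MIG protein level measured by ELISA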
# [17] = read-out: serum amyloid A (SAA), SAA1 (gene 6288); experiment: BSK_CASM3C_SAA: BioMAP Diversity Plus: CASM3C Assay for serum amyloid A (SAA) Biomarker Activity (AID 2283049); settings: primary human coronary artery smooth muscle cells; actives raise or lower the signal;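 note: SAA protein level quantified by ELISA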
# [18] = BSK_CASM3C_SRB: Viability Assessment in the BioMAP Diversity Plus: CASM3C Assay (AID 2283050); settings: primary human coronary artery smooth muscle cells
# [19] = read-out: Interferon-gamma inducible Protein 10 (IP10), CXCL10 (gene 3627); experiment: BSK_BE3C_IP10: BioMAP Diversity Plus: BE3C Assay for Interferon-gamma inducible Protein 10 (IP10) Biomarker Activity (AID 2283034); settings: primary human bronchial epithelial cells; actives raise or lower the signal
# How it was run: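 Primary human bronchial epithelial cells, with IP-10 measured by ELISA 24 hours after chemical dosing. Bidirectional fit against DMSO; cytotoxicity checked by SRB total protein staining in parallel cultures.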
compound,measurement,setting,value
CC1(C)C(C(=O)OC(C#N)c2cccc(Oc3ccccc3)c2)C1(C)C (stereo not given),outcome,[1],inactive
same,outcome,[2],inactive
same,outcome,[3],inactive
same,outcome,[4],inactive
same,outcome,[5],inactive
same,outcome,[6],inactive
same,outcome,[7],inactive
same,AC50,[8],30.9 µM (active)
same,outcome,[9],inactive
same,outcome,[10],inactive
same,outcome,[11],inactive
same,outcome,[12],inactive
same,outcome,[13],inactive
same,outcome,[14],inactive
same,AC50,[15],13.2 µM (active)
same,outcome,[16],inactive
same,outcome,[17],inactive
same,outcome,[18],inactive
CCOc1nc(F)cc2nc(S(=O)(=O)Nc3c(Cl)cccc3Cl)nn12,outcome,[1],inactive
same,outcome,[2],inactive
same,AC50,[19],31.4 µM (active)
same,outcome,[3],inactive
same,outcome,[4],inactive
same,AC50,[5],20.9 µM (active)
same,outcome,[6],inactive
same,outcome,[7],inactive
same,outcome,[8],inactive
same,outcome,[9],inactive
same,outcome,[10],inactive
same,outcome,[11],inactive
same,outcome,[12],inactive
same,outcome,[13],inactive
same,outcome,[14],inactive
same,outcome,[15],inactive
same,outcome,[16],inactive
same,outcome,[17],inactive
same,outcome,[18],inactive
CC(C)=CC1C(C(=O)OCc2coc(Cc3ccccc3)c2)C1(C)C (stereo not given),outcome,[1],inactive
same,AC50,[2],4.5 µM (active)
same,outcome,[3],inactive
same,outcome,[4],inactive
same,outcome,[5],inactive
same,outcome,[6],inactive
same,outcome,[7],inactive
same,outcome,[8],inactive
same,outcome,[9],inactive
same,outcome,[10],inactive
same,outcome,[11],inactive
same,outcome,[12],inactive
same,outcome,[13],inactive
same,outcome,[14],inactive
same,AC50,[15],24.6 µM (active)
same,outcome,[16],inactive
same,outcome,[17],inactive
same,outcome,[18],inactive
CN/C(=N\[N+](=O)[O-])NCc1cnc(Cl)s1,outcome,[1],inactive
same,outcome,[2],inactive
same,outcome,[3],inactive
same,outcome,[4],inactive
same,outcome,[5],inactive
same,outcome,[6],inactive
same,outcome,[7],inactive
same,outcome,[8],inactive
same,outcome,[9],inactive
same,outcome,[10],inactive
same,outcome,[11],inactive
same,outcome,[12],inactive
same,outcome,[13],inactive
same,outcome,[14],inactive
same,outcome,[15],inactive
same,outcome,[16],inactive
same,outcome,[17],inactive
same,outcome,[18],inactive
Cc1cnc(C2=NC(C)(C(C)C)C(=O)N2)c(C(=O)O)c1 (stereo not given),outcome,[1],inactive
same,outcome,[2],inactive
same,outcome,[3],inactive
same,AC50,[4],4.93 µM (active)
same,outcome,[5],inactive
same,outcome,[6],inactive
same,outcome,[7],inactive
same,outcome,[8],inactive
same,outcome,[9],inactive
same,outcome,[10],inactive
same,outcome,[11],inactive
same,outcome,[12],inactive
same,outcome,[13],inactive
same,outcome,[14],inactive
same,outcome,[15],inactive
same,outcome,[16],inactive
same,outcome,[17],inactive
same,outcome,[18],inactive
COC(=O)NS(=O)(=O)c1ccc(N)cc1,outcome,[1],inactive
same,outcome,[2],inactive
same,outcome,[19],inactive
same,outcome,[3],inactive
same,outcome,[4],inactive
same,outcome,[5],inactive
same,outcome,[6],inactive
same,outcome,[7],inactive
same,outcome,[8],inactive
same,outcome,[9],inactive
same,outcome,[10],inactive
same,outcome,[11],inactive
same,outcome,[12],inactive
same,outcome,[13],inactive
same,outcome,[14],inactive
same,outcome,[15],inactive
same,outcome,[16],inactive
same,outcome,[17],inactive
same,outcome,[18],inactive
OC(c1ccc(Cl)cc1)(c1ccc(Cl)cc1)C(Cl)(Cl)Cl,AC50,[1],20 µM (active)
same,AC50,[2],28.3 µM (active)
same,AC50,[19],12.2 µM (active)
same,AC50,[3],14.5 µM (active)
same,AC50,[4],31.2 µM (active)
same,AC50,[5],13.9 µM (active)
same,outcome,[6],inactive
same,outcome,[7],inactive
same,outcome,[8],inactive
same,AC50,[9],13.1 µM (active)
same,AC50,[10],33.4 µM (active)
same,outcome,[11],inactive
same,AC50,[12],36.2 µM (active)
same,outcome,[13],inactive
same,AC50,[14],35.2 µM (active)
same,AC50,[15],30.4 µM (active)
same,AC50,[16],31.3 µM (active)
same,AC50,[17],32.2 µM (active)
same,AC50,[18],35.2 µM (active)
CCC(C)n1c(=O)[nH]c(C)c(Br)c1=O (stereo not given),outcome,[1],inactive
same,outcome,[2],inactive
same,outcome,[3],inactive
same,outcome,[4],inactive
same,outcome,[5],inactive
same,outcome,[6],inactive
same,outcome,[7],inactive
same,outcome,[8],inactive
same,outcome,[9],inactive
same,outcome,[10],inactive
same,outcome,[11],inactive
same,outcome,[12],inactive
same,outcome,[13],inactive
same,outcome,[14],inactive
same,outcome,[15],inactive
same,outcome,[16],inactive
same,outcome,[17],inactive
same,outcome,[18],inactive
CCOC(=O)C(C)OC(=O)c1cc(Oc2ccc(C(F)(F)F)cc2Cl)ccc1[N+](=O)[O-] (stereo not given),outcome,[1],inactive
same,outcome,[2],inactive
same,outcome,[3],inactive
same,outcome,[4],inactive
same,outcome,[5],inactive
same,outcome,[6],inactive
same,outcome,[7],inactive
same,outcome,[8],inactive
same,outcome,[9],inactive
same,outcome,[10],inactive
same,outcome,[11],inactive
same,AC50,[12],0.989 µM (active)
same,outcome,[13],inactive
same,AC50,[14],8.51 µM (active)
same,outcome,[15],inactive
same,outcome,[16],inactive
same,outcome,[17],inactive
same,outcome,[18],inactive

# From PubChem BioAssay (EPA / NIEHS)
